Screening results deposited in PubChem by National Center for Advancing Translational Sciences (NCATS).
HT1080 IDH1KD tx = kills HT-1080 cells with IDH1 knockdown; AID 686971; HT-1080 IDH1 knockdown viability, ATP luminescence, 48 h; 2% of 360,000 active; Potency, µM (doses to about 46.1 µM), actives largely listed as cytotoxic
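Using the IDH1-knockdown HT-1080 line run in the same batch and compound series as the NT line, viability after 48 h at 37 °C was determined by CellTiter-Glo luminescence and expressed as % activity.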
HT1080-NT tox = kills 2HG-producing HT-1080-NT fibrosarcoma cells | 1.6% of 360,000 active | HT-1080-NT fibrosarcoma viability, CellTiter-Glo ATP luminescence, 48 h | Potency, µM (titrated, usually from 46.1 µM), actives largely listed as cytotoxic;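 note: NT is the 2HG producing partner of a matched IDH1 knockdown line; nearly all actives have a fitted effect of over 55% in size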
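Luminescent CellTiter-Glo readout after 48 hours of compound exposure at 37 degrees C defined viability of HT-1080-NT cells. Activity was normalized to DMSO wells and cell-free media wells; concentration-response curves were fitted and assigned curve classes.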
S2 tox = viability counter-screen for ATXN expression inhibitors | S2 cells (HEK-293 line with an ATXN2-luciferase reporter) viability, CellTiter-Fluor protease fluorescence, 24 h | Potency, µM (top dose mostly 56.7 µM), most hits filed as cytotoxic | 0.49% of 400,000 active | AID 651635; note: nearly all actives have a fitted effect of over 40% in size
KB-V1 MDR tox = KB-V1 MDR subline cytotoxicity; AID 1347076; 3.4% of 400,000 active; Potency, µM (series often up to 46.1 µM), usual class: cytotoxic; KB-V1 MDR cells viability, CellTiter-Glo, 72 h; note: nearly all actives have a fitted effect of over 60% in size
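Cytotoxicity toward P-gp-expressing KB-V1 cells was determined as loss of CellTiter-Glo luminescence after 72 h at 37 degrees C. Compounds were tested in quantitative HTS format across a concentration range, with curves fitted to normalized data.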
ATXN2 expr inh = ATXN2 expression inhibition; HEK-293 ATXN2-luciferase reporter, luminescence, 24 h; 0.72% of 360,000 active; Potency, µM (top dose mostly 57 µM), actives largely listed as inhibitors; note: nearly all actives have a fitted effect of over 55% in size
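qHTS (up to 57 uM final) was run with 24 h compound exposure of reporter cells at 37 °C. Each well was multiplexed: SteadyGlo luminescence measured ATXN2-luciferase expression after a fluorogenic Gly-Phe-AFC viability readout (25 uM final).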
KB-3-1 tox = KB-3-1 parental cell cytotoxicity; 1.4% of 400,000 active; KB-3-1 viability, CellTiter-Glo ATP luminescence, 72 h; Potency, µM (series often up to 46.1 µM), hits mostly cytotoxic; note: nearly all actives have a fitted effect of over 60% in size
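Screening of KB-3-1 cells (DMEM, 10% FBS, phenol-red free) ran from lowest to highest compound concentration; after 72 h at 37 °C viability was read luminescently and curves fitted.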
Of the large screens only hits and unclear results are named; the others gave an inactive call. Hits are enriched below; roughly 6.2% of the tested compounds scored in any of these assays. Calls come from the whole dose curve; as a rule, active = well fitted curve in the direction sought with a large enough effect; inconclusive = small, poorly fitted or top-dose-only effect, or another doubt; inactive = no such curve, though single readings can be large; an effect the other way counts as inactive or inconclusive.

COc1ccc(Nc2ccc(S(=O)(=O)N3CCCCCC3)cc2[N+](=O)[O-])cc1	KB-V1 MDR tox 2.9µM, KB-3-1 tox inconclusive
CCc1n[nH]c(=S)n1/N=C/c1c(O)ccc2ccccc12	KB-V1 MDR tox 5.8µM, KB-3-1 tox inconclusive (no result: ATXN2 expr inh)
N#Cc1nc(Cc2cccc3ccccc23)oc1NCC1CCCO1 (centres undefined)	KB-V1 MDR tox 16µM
Cc1ccccc1N=Nc1ccc(O)c2ncccc12	HT1080 IDH1KD tx 7.3µM, HT1080-NT tox inconclusive, ATXN2 expr inh inconclusive, KB-3-1 tox inconclusive
O=C1C(Cc2ccccc2)C(c2ccccc2)N1c1ccccc1 (centres undefined)	KB-V1 MDR tox 18µM, KB-3-1 tox 21µM
CC(C)Cn1c(N)c(C(=O)COC(=O)c2cc(-c3ccccc3)nc3ccccc23)c(=O)n(C)c1=O	KB-V1 MDR tox inconclusive, KB-3-1 tox inconclusive
Cc1cn2c(=O)cc(COc3ccc(C(C)(C)C)cc3)nc2s1	none (no result: HT1080 IDH1KD tx, HT1080-NT tox)
CC(NC(=O)c1ccco1)c1nnc2n1CCN(Cc1ccc(Cl)cc1)CC2 (centres undefined)	none (no result: HT1080 IDH1KD tx, HT1080-NT tox, KB-V1 MDR tox, ATXN2 expr inh, KB-3-1 tox)
O=c1[nH]c(SCc2cccc(F)c2)nc2c1CCCC2	KB-V1 MDR tox 15µM
CCc1cccc(NC(=O)c2ccc3c(c2)c(C)c(C)n3Cc2ccc(F)cc2)c1	none (no result: HT1080 IDH1KD tx, HT1080-NT tox, S2 tox, ATXN2 expr inh)
O=Nc1ccc(O)c2ncccc12	HT1080 IDH1KD tx inconclusive, HT1080-NT tox 12µM, S2 tox 16µM, KB-V1 MDR tox 23µM, KB-3-1 tox 21µM (no result: ATXN2 expr inh)
CCCCn1cc(S(=O)(=O)c2ccc(OC)cc2)c(=O)c2cc(F)c(F)cc21	none (no result: HT1080 IDH1KD tx, HT1080-NT tox)
CC(C)c1ccc(S(=O)(=O)c2nnn3c2nc(NC2CCCC2)c2sccc23)cc1	none (no result: HT1080 IDH1KD tx, HT1080-NT tox, S2 tox, ATXN2 expr inh)
COc1ccc(/C=N/Nc2cc(N3CCCC3)nc(N3CCCC3)n2)cc1	HT1080 IDH1KD tx 16µM, HT1080-NT tox 13µM, S2 tox 28µM, KB-V1 MDR tox inconclusive, ATXN2 expr inh 14µM, KB-3-1 tox inconclusive
COc1ccc([C@@H]2CC(=O)c3c(O)cc(O[C@@H]4O[C@H](CO[C@@H]5O[C@@H](C)[C@H](O)[C@@H](O)[C@@H]5O)[C@@H](O)[C@H](O)[C@@H]4O)cc3O2)cc1O	none (no result: HT1080 IDH1KD tx, HT1080-NT tox, S2 tox, KB-V1 MDR tox, KB-3-1 tox)
COc1cccc(CN2C(=O)NC(C)(C3CCN(Cc4cc(F)cc(F)c4)CC3)C2=O)c1OC (centres undefined)	none (no result: HT1080 IDH1KD tx, HT1080-NT tox, KB-V1 MDR tox, ATXN2 expr inh, KB-3-1 tox)
CCCCN(C)CCCNC(=O)Cn1ncc2c3ccccc3n(Cc3cccc(Cl)c3)c2c1=O	none (no result: HT1080 IDH1KD tx, HT1080-NT tox)
CCCC1=C(C(=O)OCC)C(c2ccc(OC)c(CSc3ccccn3)c2)C(C#N)=C(N)O1 (centres undefined)	KB-V1 MDR tox 21µM
Cc1ccc(CN2CCC(c3nc4ccc(Cl)cc4[nH]3)CC2)cc1	HT1080-NT tox inconclusive, KB-V1 MDR tox inconclusive, ATXN2 expr inh inconclusive
